Read-out in test [1]: Transforming growth factor beta 1 (TGFb1), TGFB1 (gene 7040)
Description: BSK_KF3CT_TGFb1: BioMAP Diversity Plus: KF3CT Assay for Transforming growth factor beta 1 (TGFb1) Biomarker Activity (AID 2283072). The following applies: primary human keratinocytes with fibroblasts; actives raise or lower the signal. In a few lines: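 Human keratinocyte plus foreskin fibroblast primary co-culture, dosed with chemical for 24 h. TGF-b1 quantified by ELISA. Activity fitted bidirectionally against DMSO negative control as baseline.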

Read-out in test [2]: C-C motif chemokine 2 (Homo sapiens) (UniProt P13500)
Description: BSK_KF3CT_MCP1: BioMAP Diversity Plus: KF3CT Assay for Monocyte Chemoattractant Protein 1 (MCP1/CCL2) Biomarker Activity (AID 2283073). The following applies: primary human keratinocytes with fibroblasts; actives raise or lower the signal. In a few lines: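 Biomarker MCP-1 is measured by ELISA in primary human keratinocytes co-cultured with foreskin fibroblasts, 24 h after chemical treatment; DMSO serves as the negative control and activity baseline.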

Read-out in test [3]: Matrix Metallopeptidase 9 (MMP9), MMP9 (gene 4318)
As to the kind of experiment: BSK_KF3CT_MMP9: BioMAP Diversity Plus: KF3CT Assay for Matrix Metallopeptidase 9 (MMP9) Biomarker Activity (AID 2283074).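 Note: MMP9 protein level quantified by ELISA in the co-culture.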 Conditions: primary human keratinocytes with fibroblasts; actives raise or lower the signal. In a few lines: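 Human keratinocyte and foreskin fibroblast co-culture exposed to chemicals for 24 h; MMP9 biomarker measured by ELISA, bidirectional fitting relative to DMSO; cytotoxicity tracked by SRB total protein staining in parallel cultures.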

Read-out in test [4]: urokinase plasminogen activator (uPA), PLAU (gene 5328)
Description: BSK_KF3CT_uPA: BioMAP Diversity Plus: KF3CT Assay for urokinase plasminogen activator (uPA) Biomarker Activity (AID 2283075). Conditions: primary human keratinocytes with fibroblasts; actives raise or lower the signal. The gist of the method:
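Primary human keratinocyte/foreskin fibroblast co-culture exposed to chemical; uPA measured by ELISA at 24 h. Bidirectional fit versus DMSO, with parallel SRB total-protein staining for cytotoxicity.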

Read-out in test [5]: CD40, CD40 (gene 958)
As to the kind of experiment: BSK_LPS_CD40: BioMAP Diversity Plus: LPS Assay for CD40 Biomarker Activity (AID 2283076). The following applies: primary human HUVEC with PBMC; actives raise or lower the signal. In a few lines: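 Using a multiplexed primary human co-culture (umbilical vein endothelium plus PBMC), CD40 was read by ELISA 24 h after dosing, with cytotoxicity tracked by sulforhodamine B staining of parallel cultures and activity fitted bidirectionally versus DMSO.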

Read-out in test [6]: E-selectin (Homo sapiens) (UniProt P16581)
Description: BSK_LPS_Eselectin: BioMAP Diversity Plus: LPS Assay for Eselectin Biomarker Activity (AID 2283077). The following applies: primary human HUVEC with PBMC; actives raise or lower the signal. The gist of the method:
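Dose chemical onto LPS-driven HUVEC/PBMC co-culture; after 24 h, run ELISA for E-selectin; fit up- and down-going responses relative to DMSO control.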

Read-out in test [7]: Interleukin-8 (IL8), CXCL8 (gene 3576)
As to the kind of experiment: BSK_LPS_IL8: BioMAP Diversity Plus: LPS Assay for Interleukin-8 (IL8) Biomarker Activity (AID 2283078). The following applies: primary human HUVEC with PBMC; actives raise or lower the signal. In a few lines: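 In this LPS system, chemical-treated human umbilical vein endothelium/PBMC co-cultures were harvested at 24 h for IL-8 ELISA.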

A short description of test [8]: BSK_LPS_SRB: Viability Assessment in the BioMAP Diversity Plus: LPS Assay (AID 2283079).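 Note: total protein by sulforhodamine B absorbance as a cytotoxicity measure; measured one day after compound addition; fitted in both directions against DMSO so loss or gain of signal counts.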 The following applies: primary human HUVEC with PBMC. In a few lines:
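Cytotoxicity endpoint in human endothelial–PBMC co-culture: 24 h exposure, then SRB (0.1%) staining, 560 nm read.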

Read-out in test [9]: Interleukin-1 alpha (IL1a), IL1A (gene 3552)
Description: BSK_LPS_IL1a: BioMAP Diversity Plus: LPS Assay for Interleukin-1 alpha (IL1a) Biomarker Activity (AID 2283080). The following applies: primary human HUVEC with PBMC; actives raise or lower the signal. The gist of the method: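 Primary human HUVEC and PBMC co-culture stimulated with LPS is dosed and harvested at 24 h. Both increases and decreases in ELISA-measured IL-1a are scored relative to DMSO.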

Read-out in test [10]: Monocyte Chemoattractant Protein-1 (MCP1), CCL2 (gene 6347)
As to the kind of experiment: BSK_LPS_MCP1: BioMAP Diversity Plus: LPS Assay for Monocyte Chemoattractant Protein-1 (MCP1) Biomarker Activity (AID 2283081). The following applies: primary human HUVEC with PBMC; actives raise or lower the signal. In a few lines: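 Values derive from bidirectional fitting against DMSO of ELISA-measured MCP-1 in a human primary endothelial and mononuclear cell co-culture, 24 h after chemical addition under LPS activation.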

Test [11] in a line: BSK_LPS_PGE2: BioMAP Diversity Plus: LPS Assay for Prostaglandin E2 (PGE2) Biomarker Activity (AID 2283082). Conditions: primary human HUVEC with PBMC; actives raise or lower the signal. In a few lines: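 HUVEC plus PBMC co-culture stimulated with LPS; secreted PGE2 quantified by ELISA 24 h after chemical dosing. Activity fitted bidirectionally against DMSO as negative control and baseline; parallel SRB total-protein staining served as cytotoxicity check.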

Read-out in test [12]: Macrophage colony-stimulating factor (MCSF), CSF1 (gene 1435)
Description: BSK_LPS_MCSF: BioMAP Diversity Plus: LPS Assay for Macrophage colony-stimulating factor (MCSF) Biomarker Activity (AID 2283083). Conditions: primary human HUVEC with PBMC; actives raise or lower the signal. In a few lines:
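Bidirectional fit versus DMSO of ELISA-measured M-CSF in co-cultured human umbilical vein endothelial cells and PBMC, sampled 24 h after dosing.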

Read-out in test [13]: Tissue Factor, F3 (gene 2152)
As to the kind of experiment: BSK_LPS_TissueFactor: BioMAP Diversity Plus: LPS Assay for Tissue Factor Biomarker Activity (AID 2283084). Conditions: primary human HUVEC with PBMC; actives raise or lower the signal. The gist of the method:
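Read-out: CD142 ELISA, 24 h. System: LPS-driven human endothelial/PBMC co-culture. Analysis: up- or down-signal fitted against DMSO.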

Read-out in test [14]: Tumor necrosis factor (Homo sapiens) (UniProt P01375)
Description: BSK_LPS_TNFa: BioMAP Diversity Plus: LPS Assay for Tumour Necrosis Factor alpha (TNFa) Biomarker Activity (AID 2283085). The following applies: primary human HUVEC with PBMC; actives raise or lower the signal. The gist of the method: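 Human umbilical vein endothelial cells co-cultured with PBMC were exposed to test chemical and TNFa measured by ELISA 24 h after dosing. Bidirectional curve fitting was done relative to DMSO as negative control and baseline.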

Read-out in test [15]: Vascular cell adhesion molecule 1 (VCAM1), VCAM1 (gene 7412)
Description: BSK_LPS_VCAM1: BioMAP Diversity Plus: LPS Assay for Vascular cell adhesion molecule 1 (VCAM1) Biomarker Activity (AID 2283086). Conditions: primary human HUVEC with PBMC; actives raise or lower the signal. In a few lines: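 Human umbilical vein endothelial cells co-cultured with peripheral blood mononuclear cells under LPS stimulation were exposed to test chemical for 24 h. VCAM-1 levels were then measured by ELISA, with bidirectional curve fitting relative to DMSO as negative control and baseline.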

Read-out in test [16]: CD38, CD38 (gene 952)
Description: BSK_SAg_CD38: BioMAP Diversity Plus: SAg Assay for CD38 Biomarker Activity (AID 2283087). Conditions: primary human HUVEC with PBMC; actives raise or lower the signal. In a few lines: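 Fluorescence ELISA of cell-surface CD38 served as the read-out, with either increase or decrease fitted against DMSO controls. Cells were a human umbilical vein endothelium plus PBMC co-culture under SEB/TSST-1 stimulation, measured 24 h after dosing.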

Read-out in test [17]: CD40, CD40 (gene 958)
As to the kind of experiment: BSK_SAg_CD40: BioMAP Diversity Plus: SAg Assay for CD40 Biomarker Activity (AID 2283088). Conditions: primary human HUVEC with PBMC; actives raise or lower the signal. The gist of the method: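 Endpoint derived by fitting increases or decreases versus DMSO controls. CD40 is detected by fluorescence ELISA in a human vascular co-culture of endothelium and PBMC at 24 h.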

Read-out in test [18]: CD69, CD69 (gene 969)
Description: BSK_SAg_CD69: BioMAP Diversity Plus: SAg Assay for CD69 Biomarker Activity (AID 2283089).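 For AC50: cell surface CD69 protein quantified by ELISA with fluorescence detection.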 Conditions: primary human HUVEC with PBMC; actives raise or lower the signal. In a few lines: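 Endothelial/PBMC co-culture; chemical added; 24 h incubation; CD69 ELISA with fluorescence detection; bidirectional fit vs DMSO.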

Read-out in test [19]: Monocyte Chemoattractant Protein-1 (MCP1), CCL2 (gene 6347)
Description: BSK_SAg_MCP1: BioMAP Diversity Plus: SAg Assay for Monocyte Chemoattractant Protein-1 (MCP1) Biomarker Activity (AID 2283090). Conditions: primary human HUVEC with PBMC; actives raise or lower the signal. In a few lines:
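MCP-1 levels in the endothelial–PBMC SAg co-culture were quantified by ELISA at 24 h post-dosing; both increases and decreases versus DMSO scored. Cytotoxicity monitored by SRB total protein in parallel cultures.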

Read-out in test [20]: E-selectin (Homo sapiens) (UniProt P16581)
Description: BSK_SAg_Eselectin: BioMAP Diversity Plus: SAg Assay for Eselectin Biomarker Activity (AID 2283091). Conditions: primary human HUVEC with PBMC; actives raise or lower the signal. The gist of the method: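 Endpoint values derive from bidirectional fitting relative to DMSO, using ELISA-measured E-selectin in a human vascular co-culture (umbilical vein endothelium plus PBMC) sampled 24 h after dosing.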

Active and inactive are the calls of the source. Rule for the calls: active = hit-call score of the fitted dose curve at least 0.9, where 1 is the maximum; inactive = score below 0.9.

E-selectin (Homo sapiens), sequence (P16581 whole entry, looked up): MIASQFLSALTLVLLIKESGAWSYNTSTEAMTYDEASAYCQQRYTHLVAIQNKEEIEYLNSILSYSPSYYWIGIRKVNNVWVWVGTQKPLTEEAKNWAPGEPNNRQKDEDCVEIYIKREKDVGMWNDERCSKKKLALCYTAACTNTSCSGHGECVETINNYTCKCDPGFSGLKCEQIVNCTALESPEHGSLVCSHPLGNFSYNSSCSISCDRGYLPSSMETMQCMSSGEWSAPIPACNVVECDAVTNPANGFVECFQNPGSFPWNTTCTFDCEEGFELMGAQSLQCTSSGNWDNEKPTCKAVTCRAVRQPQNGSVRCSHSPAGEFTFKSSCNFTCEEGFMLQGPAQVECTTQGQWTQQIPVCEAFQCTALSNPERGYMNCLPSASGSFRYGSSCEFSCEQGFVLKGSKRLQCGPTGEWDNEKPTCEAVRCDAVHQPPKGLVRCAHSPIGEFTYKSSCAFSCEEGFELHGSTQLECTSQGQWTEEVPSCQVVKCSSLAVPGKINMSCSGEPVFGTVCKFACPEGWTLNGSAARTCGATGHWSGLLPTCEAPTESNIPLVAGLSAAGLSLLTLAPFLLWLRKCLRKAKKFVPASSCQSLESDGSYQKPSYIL
Tumor necrosis factor (Homo sapiens), sequence (P01375 whole entry, looked up): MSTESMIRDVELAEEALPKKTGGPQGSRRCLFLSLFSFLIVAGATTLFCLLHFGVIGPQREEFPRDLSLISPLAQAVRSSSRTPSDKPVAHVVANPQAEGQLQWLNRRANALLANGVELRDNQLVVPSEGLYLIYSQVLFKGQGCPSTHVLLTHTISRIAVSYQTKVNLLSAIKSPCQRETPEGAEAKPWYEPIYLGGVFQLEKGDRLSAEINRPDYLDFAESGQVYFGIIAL

As a reminder, the AC50 is the concentration giving half of the maximal activity seen. As for `O=c1c(O)c(-c2ccc(O)c(O)c2)oc2cc(O)cc(O)c12`, the concentration at half-maximal activity (AC50) in test [1] is 20 µM (active); in test [2] it was 24.2 µM (active); in [3] it was 20 µM (active); in test [4], 12.7 µM (active); in [5], 28.5 µM (active); in test [7], 20 µM (active). Besides, the AC50 in test [8] is 32.8 µM (active); in test [11] it was 32.8 µM (active); in test [16] it was 29.9 µM (active); in [17] it was 36 µM (active). The result in test [6], in [9], in test [10], in test [12], in test [13] and in test [14] was inactive. In addition, the result in test [15], in test [18], in [19] and in [20] was inactive.

With `Nc1ccccc1N`, the result in test [1], in test [2], in [4], in test [6], in test [7] and in test [8] was inactive. For the same compound, the result in [9], in [10], in test [13], in [14], in [16] and in [17] was inactive. Moreover, the outcome in test [18] and in test [20] was inactive. Also, the AC50 was 20 µM (active) in [3], 5.79 µM (active) in test [5], 10.9 µM (active) in test [11] and 11.2 µM (active) in test [15].

For the compound `CC1=C(/C=C/C(C)=C/C=C/C(C)=C/CO)C(C)(C)CCC1`, the outcome in [1], in test [2], in test [4], in test [5], in test [7] and in test [8] was inactive. For the same compound, the result in test [9], in test [10] and in [13] was inactive. In addition, the AC50 in test [3] was 32.3 µM (active); in [6], 4.25 µM (active); in [11] it was 0.574 µM (active); in test [12] it was 8.45 µM (active); in test [14], 5.39 µM (active); in test [15], 30.5 µM (active). The half-maximal activity concentration (AC50) in [16] is 32.7 µM (active); in test [17], 26.4 µM (active); in test [18], 20.9 µM (active); in [19], 20.9 µM (active); in test [20] it was 12.8 µM (active).

The values are drawn from PubChem BioAssay (EPA / NIEHS).
